In the library only some 9.8% were active in any assay of this set; here they are far more common.
HTT cytoprotect: protects HTT-Q103 PC12 cells, measured by ATP. Potency, µM (titrated, usually from 56.4 µM), for inactives: cytoprotection (ATP increase), actives largely listed as activators. 0.14% of 230,000 active. PC12 HTT-Q103 induced, cytoprotection, ATP luminescence, 40 h; further: potency means the concentration at half of the fitted maximal effect; % of control where 0% means no effect; nearly all actives have a fitted effect of over 45% in size
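PC12 cells stably carrying ecdysone-inducible Htt exon 1 (Q103)–GFP were induced with 100 nM tebufenozide (final) alongside library compounds in a dose series. Cytoprotection was scored as retained ATP by ATPlite luminescence.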
HttQ103 aggreg: inhibitors of mutant huntingtin aggregate formation in PC12 cells | PC12 HttQ103-GFP aggregates, Acumen cytometry, 40 h | Potency, µM (doses to about 46.1 µM), for inactives: at the top dose activity change, negative = inhibition, usual class: inhibitors | 1.1% of 220,000 active | AID 1688; further: potency means the concentration at half of the fitted maximal effect; on the % scale 0 is the no-effect control and ±100 the full control effect; nearly all actives have a fitted effect of over 60% in size
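PC12 cells stably carrying ecdysone-inducible HTT exon 1 Q103–GFP were induced with tebufenozide (100 nM final) and treated with library compounds in titration. GFP aggregates in lysates were counted by laser scanning cytometry.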
HPGD block: blocks human HPGD enzyme activity; P15428; purified HPGD, NADH fluorescence kinetic, PGE2 substrate; Potency, µM, for the others: at the top dose activity change, negative = inhibition, most hits filed as inhibitors; 4.3% of 150,000 active; AID 894; active means well fitted inhibition curve with a large enough effect, not every such curve was filed as active; inconclusive means small, poorly fitted or top-dose-only effect, or another doubt; inactive means no such curve, though single readings can be large or run the other way; further: potency means the concentration at half of the fitted maximal effect; on the % scale 0 is the no-effect control and ±100 the full control effect
Target sequence (P15428 whole entry, looked up): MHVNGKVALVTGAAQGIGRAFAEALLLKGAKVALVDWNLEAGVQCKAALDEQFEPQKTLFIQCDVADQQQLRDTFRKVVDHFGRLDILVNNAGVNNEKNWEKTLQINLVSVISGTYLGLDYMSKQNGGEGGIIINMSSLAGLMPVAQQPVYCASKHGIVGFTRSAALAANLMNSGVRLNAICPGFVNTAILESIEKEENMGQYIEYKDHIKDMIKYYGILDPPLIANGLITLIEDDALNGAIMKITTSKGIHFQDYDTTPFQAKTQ
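20 nM HPGD preincubated 15 min at room temperature with compound in 50 mM Tris-HCl pH 8, 0.01% Tween 20. Started with 1 mM NAD+ and 30 uM prostaglandin E2; NADH fluorescence (360/450 nm) read 5 times over 30-s intervals, last minus first.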
CBFb RUNX1 block: blocks binding between human CBF-beta and RUNX1. Q01196+Q13951. AlphaScreen CBFb-His/RUNX1-biotin binding, biochemical. Potency, µM (top dose mostly 59.8 µM), for inactives: top-dose activity, negative = inhibition, actives largely listed as inhibitors. 230,000 tested, under 10 active; further: % of control where 0% means no effect
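CBFb-His/RUNX1-biotin, 30 nM each, preincubated 20 min RT; compound 15 min RT; Ni + streptavidin beads 50 ng each, 90 min RT; AlphaScreen read.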
KDM4E inh: inhibitors of human JMJD2E histone demethylase; B2RXH2; JMJD2E catalytic domain, FDH-coupled NADH fluorescence (FDH is formaldehyde dehydrogenase); Potency, µM (highest dose often 57.1 µM), inactives show at the highest dose activity change, negative = inhibition, hits mostly inhibitors; 1.6% of 230,000 active; AID 2147; active means well fitted inhibition curve with a large enough effect, not every such curve was filed as active; inconclusive means small, poorly fitted or top-dose-only effect, or another doubt; inactive means no such curve, though single readings can be large or run the other way;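 further: potency means the concentration at half of the fitted maximal effect; 0% = wells with enzyme and -100% = buffer wells without enzyme; nearly all actives have a fitted effect of over 50% in size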
ALDH1A1 block: blocks purified human ALDH1A1 activity. Purified ALDH1A1, NADH fluorescence, propionaldehyde substrate. Potency, µM (titrated, usually from 75.3 µM), without a hit: at the top dose activity, negative = inhibition, actives largely listed as inhibitors. 7.3% of 220,000 active; active means well fitted inhibition curve with a large enough effect, not every such curve was filed as active; inconclusive means small, poorly fitted or top-dose-only effect, or another doubt; inactive means no such curve, though single readings can be large or run the other way;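 further: potency means the concentration at half of the fitted maximal effect; plate controls were no enzyme wells and a reference inhibitor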
Target sequence (P00352 whole entry, looked up): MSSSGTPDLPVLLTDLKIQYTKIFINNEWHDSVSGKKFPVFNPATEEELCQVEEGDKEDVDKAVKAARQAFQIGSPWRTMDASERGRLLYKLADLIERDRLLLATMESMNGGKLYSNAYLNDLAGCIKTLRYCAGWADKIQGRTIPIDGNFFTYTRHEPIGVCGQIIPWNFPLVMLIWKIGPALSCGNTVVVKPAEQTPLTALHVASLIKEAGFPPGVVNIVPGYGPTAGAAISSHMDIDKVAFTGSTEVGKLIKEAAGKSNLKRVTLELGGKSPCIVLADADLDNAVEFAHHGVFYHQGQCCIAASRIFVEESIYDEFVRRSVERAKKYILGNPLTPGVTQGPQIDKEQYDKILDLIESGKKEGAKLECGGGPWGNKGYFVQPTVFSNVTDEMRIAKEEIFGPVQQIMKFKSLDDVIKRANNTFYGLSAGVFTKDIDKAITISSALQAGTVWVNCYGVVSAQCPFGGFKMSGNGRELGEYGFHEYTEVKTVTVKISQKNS
* = called active by the depositor; ? = inconclusive; . = no result shown; [ ] = remark or other dose. Unless noted, the call rests on the fitted dose curve; in most records, active means well fitted curve in the direction sought with a large enough effect; inconclusive means small, poorly fitted or top-dose-only effect, or another doubt; inactive means no such curve, though single readings can be large; an effect the other way counts as inactive or inconclusive.

SMILES	HTT cytoprotect	HttQ103 aggreg	HPGD block	CBFb RUNX1 block	KDM4E inh	ALDH1A1 block
O=C(CCc1nnc(-c2ccsc2)o1)N1CCc2c(Cl)cccc2C1	25%[10 µM]	28%[9.22 µM]	.	-5%	-1%	8%
CC(=O)N1CCC2(CC1)CN(c1ccccc1)C2	15%	.	-7%	.	.	16µM*
CCN(Cc1ccccc1)c1ccc(/C=N/N2CCOCC2)cc1	-7%[10 µM]	-8%	-16%	?	?	2.2µM*
CC(=O)Nc1cccc(OCCCNC(=O)c2cccc3ccccc23)c1	3%[10 µM]	-11%[9.22 µM]	.	0%	-2%	.
CCCC(=O)NCCc1ccc(S(N)(=O)=O)cc1	21%	-1%	-12%	-9%	10%	4.5µM*
CCSC1=C(C#N)C2(CCCCC2)C2=C(CC(C)(C)CC2=O)N1	16%[10 µM]	14%[9.22 µM]	.	7%	14%	?
CC(C)CCn1c(O)c(N=Nc2ccccn2)c2ccccc21	19%[10 µM]	0%	-10%	5%	-17%	0.35µM*
Fc1ccc(C2c3[nH]c4ccccc4c3CCN2Cc2cccn2-c2ncccn2)cc1 (stereo not drawn)	18%[10 µM]	22%[9.22 µM]	.	12%	-14%	10µM*
O=C(CN1C(=O)NC2(CCCCCCC2)C1=O)NCc1ccc2c(c1)OCO2	5%	-8%	32µM*	-3%	0%	-1%
NC(=O)N/N=C/c1ccccc1OC(=O)c1ccccc1Br	-14%	-14%[9.22 µM]	.	1%	8%	9%
C/C(=N\OCC(=O)N/N=C/c1ccccc1O)c1cccs1	10%	-29%	-18%	-4%	22µM*	-2%
Cc1ccc2c(Cl)cc(Cl)c(OCC(=O)NCc3ccco3)c2n1	?	-10%	-23%	.	25µM*	-12%
O=c1cc(-c2ccccc2)oc2cc(O[C@@H]3O[C@H](CO)[C@@H](O)[C@H](O)[C@H]3O)c(O)c(O)c12	-1%[1.9 µM]	.	11µM*	4%[21.7 µM]	13µM*	?
COc1cc(C(c2c(C)[nH][nH]c2=O)c2c(C)[nH][nH]c2=O)ccc1OS(=O)(=O)c1ccccc1	-4%	18%	-8%	5%	-27%	1.6µM*
COC(=O)c1ccc(Cl)cc1NC(=O)/C=C/c1ccc(C)o1	.	?	?	1%	-6%	20µM*
Cn1cc(Cl)nc1C(O)c1ccccc1 (stereo not drawn)	6%[10 µM]	14%	4%	14%	3%	24%
COc1ccc(-c2cn(-c3cccc(C)c3)c(=O)[nH]2)cc1OC	-26%	-6%	.	16%	?	?
CCn1c(COc2ccc3c(c2)OCO3)nnc1SCC(=O)c1ccccc1	3%	?	22µM*	10%	4%	?
CCCn1c(N)c(C(c2ccc(OC)cc2)N2CCN(c3ccccc3)CC2)c(=O)[nH]c1=O (stereo not drawn)	-13%	3%	-19%	-2%	?	2.5µM*
Fc1ccc(N2CCN(C(c3cccs3)c3nnnn3CCc3ccccc3)CC2)cc1 (stereo not drawn)	22%[10 µM]	-21%	-2%	-9%	-8%	1µM*
COC(=O)c1scc(C)c1NC(=O)C1CCCCC1	1%	-7%	-13%	1%	5%	-1%
CC(C)CCN1CCc2nc(COc3ccccc3)c3c(c2C1)COC(C)C3 (stereo not drawn)	5%[10 µM]	.	.	7%[13.1 µM]	.	7%[13.5 µM]
CCOC(=O)/C=C/C(=O)OCC(=O)Nc1ccc(C)cc1	4%[10 µM]	30%	.	3%	9%	-3%
Cc1noc(C)c1C(=O)N1CCC(CO)(Cc2ccccc2)CC1	-18%	-7%	.	-6%	3%	4µM*
COc1cc(OC)cc(C(=O)Nc2ccc(S(=O)(=O)Nc3cc(C)nc(C)n3)cc2)c1	-9%	-8%	-28%	11%	4%	5µM*
SMILES	HTT cytoprotect	HttQ103 aggreg	HPGD block	CBFb RUNX1 block	KDM4E inh	ALDH1A1 block
Cc1ccc(S(=O)(=O)Oc2ccc(/C=C(/NC(=O)c3ccccc3)C(=O)NC(C)C(=O)O)cc2)cc1 (stereo not drawn)	-5%[10 µM]	-10%[9.22 µM]	.	11%	?	4µM*
Cc1ccc(S(=O)(=O)NCC(=O)N/N=C/c2ccc(Cl)cc2)cc1	23%[10 µM]	-7%	-7%	-8%	7%	?
COCCNC(=S)NCc1ccc2[nH]c3c(c2c1)CCCC3	-11%	-11%	.	-10%	-6%	?
S=C(Nc1ccccc1)N1CCn2c1nc1ccccc12	-17%	9%	16µM*	1%	4%	-9%
CC(=O)Nc1ccc(N=Nc2ccccc2)cc1	32%[10 µM]	22%	-11%	-13%	6%	5%
COc1ccccc1CNC(=O)C(=O)NCC1OCCN1S(=O)(=O)c1cccs1 (stereo not drawn)	4%[10 µM]	4%[9.22 µM]	.	-5%	-5%	.
Oc1ccc(Br)cc1-c1cc(-c2ccccc2)n[nH]1	2%[10 µM]	-4%	25µM*	1%	?	4%
Oc1c(CN2CCCCC2)cc(Br)c2cccnc12	-97%[10 µM]	?	-18%	?	?	-3%
CC(C)c1ccc(S(=O)(=O)N2CCN(C(=S)NCc3ccco3)CC2)cc1	-1%[10 µM]	-14%	28µM*	-3%	-9%	-2%
CSC1=NC(=O)/C(=C/c2ccc(SC)cc2)S1	-7%[10 µM]	-28%	.	-10%	-10%	?
Cc1ccc(S(=O)(=O)n2nccc2-c2c(-c3ccc(Cl)cc3)noc2C)cc1	34%[10 µM]	8%[9.22 µM]	.	?	-1%	?
COc1ccccc1CNC(=O)c1c(O)c2cc(OC)c(OC)cc2[nH]c1=O	0%	4%	.	3%	3.5µM*	1%
Cc1ccc(C)c(N(CC(=O)N/N=C/c2ccc(-c3ccc([N+](=O)[O-])cc3)o2)S(=O)(=O)c2ccccc2)c1	-1%	13%	-20%	2%	-4%	?
Cc1ccc(C(=O)CCNc2ccc(Cl)cc2)o1	5%	?	-10%	-8%	8%	4µM*
COc1ccc(CN(CCC(c2ccccc2)c2ccc(OC(C)C)cc2)C(=O)CCl)cc1OC (stereo not drawn)	10%[10 µM]	?	?	-7%	-19%	10µM*
Cc1ccc(/C(O)=C2/C(=O)C(=O)N(CCN3CCOCC3)C2c2ccccn2)cc1 (stereo not drawn)	-17%	?	-6%	-6%	?	?
Cc1ccc(SCC(=O)N2CCOCC2)cc1	-13%[0.074 µM]	9%	-14%	4%	10%	0%
C=CCC(Nc1ccccc1)c1ccc(OC)c(OC)c1 (stereo not drawn)	14%[10 µM]	0%[9.22 µM]	.	8%	8%	.
CC[C@@H](C)[C@H](NC(=O)OC(C)(C)C)c1nnc(S(=O)(=O)Cc2cc(C)ccc2C)o1	?	?	.	9%	-4%	4%
CCOC(=O)C1=C(C)N=C2c3ccccc3C(=O)C2C1c1ccc(C)cc1 (stereo not drawn)	-53%	?	-17%	-3%	32µM*	?
NC(=O)c1c(N)sc2c1CCC2	12%[10 µM]	-18%[9.22 µM]	.	15%	?	?
COC(=O)Cn1c(=NC(=O)C2COc3ccccc3O2)sc2cc(S(N)(=O)=O)ccc21 (stereo not drawn)	-2%[10 µM]	-4%	-4%	8%	-8%	-1%
CCC1Oc2ccc(C)cc2N(CC(=O)N(Cc2ccc(C)o2)C2CC(C)(C)NC(C)(C)C2)C1=O (stereo not drawn)	0%[10 µM]	?	-9%	-3%	4%	3%
CC(=Nc1ccccc1)C1=C(O)CSC1=O	7%	4%[9.22 µM]	-18%	-4%	?	25µM*

Screening results (PubChem BioAssay)
